ST2 IL33 inh: blocks human ST2 binding to IL-33. 78,000 compounds, 2.3% hits. inhibition, % for hits at 17 µM. AlphaLISA ST2-Fc/biotin-IL-33 interaction, 1 h. Q01638; in the data active means inhibition above about 30%
Target sequence (Q01638 whole entry, looked up): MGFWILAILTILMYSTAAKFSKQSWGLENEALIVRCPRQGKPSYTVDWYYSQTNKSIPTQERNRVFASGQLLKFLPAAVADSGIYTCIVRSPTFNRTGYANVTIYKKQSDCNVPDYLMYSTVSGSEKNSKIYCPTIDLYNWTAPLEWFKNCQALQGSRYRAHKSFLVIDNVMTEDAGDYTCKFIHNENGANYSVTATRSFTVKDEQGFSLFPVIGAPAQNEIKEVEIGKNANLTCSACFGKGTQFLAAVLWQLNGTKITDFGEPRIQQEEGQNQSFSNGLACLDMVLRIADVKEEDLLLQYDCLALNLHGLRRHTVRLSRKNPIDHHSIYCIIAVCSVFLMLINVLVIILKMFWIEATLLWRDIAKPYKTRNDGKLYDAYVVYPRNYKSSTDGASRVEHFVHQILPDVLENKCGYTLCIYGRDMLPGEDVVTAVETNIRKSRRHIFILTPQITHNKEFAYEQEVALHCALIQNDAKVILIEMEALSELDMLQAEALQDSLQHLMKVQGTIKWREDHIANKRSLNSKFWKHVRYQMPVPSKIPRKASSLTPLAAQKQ
Numbers without * were called inactive; i = inactive. The sample as a whole holds a higher share of hits than the screen did.

SMILES	ST2 IL33 inh
CC1(C)Cc2ccccc2-c2nc(-c3ccccc3)oc(=O)c21	41.0%*
O=[N+]([O-])c1cc2c(cc1C=Nc1ccc3oc(-c4cccc(F)c4)nc3c1)OCO2	i
O=C(c1ccc2nc3ccccc3c(=O)n2c1)N1CCCCC1	i
Cc1nnc(NC(=O)Nc2ccccc2)s1	i
O=[N+]([O-])c1ccc(S(=O)(=O)n2nnc3ccccc32)cc1	i
O=C(CN1C(=O)/C(=C\c2ccc(C(F)(F)F)cc2)Sc2ccccc21)NCCN1CCCC1	39.0%*
O=c1oc(-c2cc([N+](=O)[O-])ccc2Cl)nc2ccc(Br)cc12	i
COCc1noc(-c2ccc(N3CCC4(CC3)OCCO4)nc2)n1	i
Cc1ccc(NC(=O)CCNC(=O)c2ccc(-n3cnnc3)cc2)cc1	i
CCC1CN(C(=O)CNS(C)(=O)=O)CCC(=O)N1Cc1ccccc1 (stereo not drawn)	i
COCCCNC(=O)COc1ccc2c(c1)C(=O)CC(C)(C)O2	i
COc1cccc(N2CC(NC(=O)C3CCCCC3)CC2=O)c1 (stereo not drawn)	i
COc1ccc(Cl)cc1/C=C1\C(=O)N(c2ccc(Cl)c(C(=O)O)c2)N=C1C	74.0%*
O=C(Nc1ccc(F)cc1)c1oc2ccccc2c1NC(=O)c1cc2ccccc2oc1=O	i
CCn1c(C2CCN(CC3=Cc4cccc(OC)c4OC3)CC2)n[nH]c1=O	i
COc1cc(Br)c(/C=C2/C(=O)N(c3ccc(Cl)c(Cl)c3)N=C2C)cc1OC	i
COc1ccccc1CN1CCSCC1	i
C=CCc1ccc(OCCOc2cc(C=O)ccc2OC)c(OC)c1	i
CC(=O)[C@]1(O)Cc2c(O)c3c(c(O)c2[C@@H](O[C@H]2C[C@H](N)[C@H](O)[C@H](C)O2)C1)C(=O)c1ccccc1C3=O	34.0%*
CN(Cc1ccccc1)c1ncccc1CNC(=O)C1CCC(=O)NC1 (stereo not drawn)	i
O=C(Nc1ccc(S(=O)(=O)N2CCCC2)cc1)C1CC1	i
COc1cc(/C=C2/C(=O)N(c3ccc(Br)cc3)N=C2C)cc([N+](=O)[O-])c1O	i
Cn1c(=O)cc(SCC(=O)N2CCCCCC2)c2ccccc21	i
CCN(CC)c1ccc(N=Cc2ccccc2O)cc1	79.0%*
COc1ccc(/C=C2\C(=O)N(c3ccc(Cl)c(C(=O)O)c3)N=C2C)cc1OC	i
SMILES	ST2 IL33 inh
COc1cc(/C=C2/C(=O)N(c3ccc(Cl)c(Cl)c3)N=C2C)ccc1OCC#N	i
CN(C)c1ccc(Nc2c([N+](=O)[O-])cc([N+](=O)[O-])c3cccnc23)cc1	95.0%*
Cc1cccc(C(=O)Nc2cccc(OCc3cc(=O)n4ccc(C)cc4n3)c2)c1	i
COc1ccccc1N=Cc1c(O)ccc2oc3c(c12)CCCC3	31.0%*
O=C(O)c1cc(-c2cc(C(=O)O)c3ccccc3n2)nc2ccccc12	i
CN(C)C1CCCN(C(=O)c2ccc3cc[nH]c3c2)CC1 (stereo not drawn)	i
CC(C)(CO)NC(=O)NCC12CC3CC(CC(C3)C1)C2	i
O=C(NC[C@H]1O[C@@H](CO)[C@@H](O)[C@H]1N1CCN(c2ccccn2)CC1)N1CCOCC1	i
Cc1ccc(CCNC(=O)CN2C(=O)/C(=C/c3ccccc3F)Sc3ccccc32)cc1	i
CC1CC(NC(=O)c2ccc(Br)cc2)CC(C)(C)C1 (stereo not drawn)	i
O=C(N[C@H]1CO[C@H]2[C@@H]1OC[C@@H]2Nc1nccc(-c2cccs2)n1)c1cccs1	i
COC(=O)c1cc(Nc2ncnc3c2cnn3-c2ccc(C)cc2C)cc(C(=O)OC)c1	i
CC(C)Cc1cc(C(=O)NCC(C)Oc2cccnc2)n(C)n1 (stereo not drawn)	i
CCOc1ccccc1N1CCN(S(=O)(=O)c2ccc(Cl)cc2)CC1	i
CC1CC(=O)C2=C(C1)OC(N)=C(C#N)C2c1ccc(-c2ccccc2)cc1 (stereo not drawn)	i
FC(F)(F)c1ccc2nnc(-c3cccc(I)c3)n2c1	54.0%*
O=[N+]([O-])c1cc(C=Nc2ccc(Br)cc2)ccc1Br	i
CCc1cccc(NC(=O)c2cc3cc4ccc(OC)cc4nc3o2)c1	i
COc1ccc(-c2cn3ccccc3n2)cc1F	i
Cc1c(Cl)c([N+](=O)[O-])cc([N+](=O)[O-])c1N1CCCC1	40.0%*
Cc1[nH]cnc1CSCCNC(=O)[C@@]12CNC[C@@H]1CN(C)C2	i
CN(C)c1ccc(/C=C/c2nc3ccc(I)cc3c(=O)n2C)cc1	42.0%*
Cc1nc(S(=O)(=O)c2ccccc2)c(N2CCCCC2)o1	i
CNC(=O)CN1C(=O)/C(=C/c2ccccc2C)Sc2ccccc21	i
COc1ccc(OC)c(-c2cc(C(=O)Nc3cc(Cl)ccc3OC)no2)c1	i
SMILES	ST2 IL33 inh
O=C(Nc1ccc(S(=O)(=O)N2CCOCC2)cc1)c1cccc(S(=O)(=O)N2CCCC2)c1	i
COc1ccccc1-c1ccnc(-n2ncc(C(=O)NC(c3ccncc3)c3ccc(C)cc3)c2C)n1 (stereo not drawn)	i
CCCC(=O)c1cc(F)c(N2CCN(C(=O)c3ccc(F)cc3)CC2)cc1C	i
Cc1cc(C)n(CCC(=O)NCCc2c[nH]c3ccccc23)c(=O)n1	i
COc1cc2c(cc1OC)C(C(=O)N1CCN(C)CC1)C(c1cccnc1)N(C)C2=O (stereo not drawn)	i
Cc1csc(=Nc2ccccc2)n1CC(=O)c1ccc(Cl)cc1	36.0%*
CCOc1cc(CN2CCCN(C)CC2)ccc1OC	i
CC1=C(C(=O)OC2CCCCC2)C(c2ccc(N(C)C)cc2)n2nnnc2N1 (stereo not drawn)	i
O=c1oc(-c2ccc(Oc3ccccc3)cc2)nc2ccccc12	i
Cc1ccc(N2C(=O)c3cccc([N+](=O)[O-])c3C2=O)cc1Cl	i
O=[N+]([O-])c1ccc(S(=O)(=O)Nc2ccccc2)cc1	i
CC(=O)Nc1c(O)nc(SCc2ccc(Br)cc2)[nH]c1=O	i
Cc1ccc(NC(=O)Cn2c(-c3ccc4c(c3)OCO4)cn(-c3ccccc3)c2=O)cc1	31.0%*
O=C1/C(=C\c2cccc([N+](=O)[O-])c2)N=C2CCCCCN12	36.0%*
CCc1ccc(C2CC(c3ccccc3)Nc3ncnn32)cc1 (stereo not drawn)	i
c1ccc(CN2CCN(C3CCCCCC3)CC2)cc1	i
O=[N+]([O-])c1cc2c(cc1C=Nc1ccc(O)c(-c3nc4ccccc4o3)c1)OCO2	35.0%*
O=[N+]([O-])c1ccc(C2Nc3cc(Cl)cc(Cl)c3C3C=CCC32)cc1 (stereo not drawn)	32.0%*
COc1ccc2nc(NC(=O)/C=C/c3ccc([N+](=O)[O-])cc3)sc2c1	31.0%*
CCc1ccc(NC(=O)Cn2c(=O)n(-c3ccccc3)c(=O)c3sccc32)cc1	i
CC(C)(C)c1nnc(NC(=O)c2cccc(F)c2)s1	i
Cc1cc(NC(=O)c2ccc3c(c2)OCO3)nc2c1c(=O)oc1ccccc12	i
COc1cc(Br)c(Br)c(C=Nc2cc(C)ccc2O)c1O	i
CC(=O)Nc1ccc(S(=O)(=O)Nc2ccc(C(C)C)cc2)cc1	i
O=c1oc2ccccc2c(O)c1-c1c[nH]c2ccccc12	i
C=CCN1C(=O)C(=O)C(=C(O)c2ccc(C)cc2)C1c1ccc(Br)cc1 (stereo not drawn)	i
CC(C)SCCn1nc(C2CCCNC2)n(-c2ccccc2)c1=O (stereo not drawn)	i
